Experimental data reported in PubChem BioAssay (Tox21).
Values joined by “and” are separate entries in the source; they are usually repeats but may differ in a detail not shown here. Identical values can stand only once. Records with an inconclusive call do not appear. Entries that show only a call come without a potency. A number with no mark means an inactive call. Active and inactive are the calls of the source. Calls follow the shape of the dose curve; as a rule, active = well fitted activation curve with a large enough effect in the repeat runs; inconclusive = weak or mixed curves; inactive = no such curve, though single readings can be large or run the other way.

The molecules below were run against Nuclear receptor subfamily 1 group I member 3 (Homo sapiens) (UniProt Q14994) (assay: qHTS assay to identify small molecule agonists of the constitutive androstane receptor (CAR) signaling pathway (AID 1224839; also: nearly all actives have a fitted effect of over 15% in size;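 as to activation: HepG2 cells stably carrying human CAR and a CYP2B6 luciferase reporter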)). Conditions: HepG2 hCAR CYP2B6-luciferase, agonist mode, 24 h; series mostly up to 92.4 µM; activation: at the top concentration.
Excerpt: National Center for Advancing Translational Sciences [NCATS] NIH Chemical Genomics Center [NCGC] U.S. Environmental Protection Agency [EPA] National Institutes of Environmental Health Sciences [NIEHS] National Toxicology Program [NTP] Assay overview: The constitutive androstane receptor (CAR) is a nuclear receptor which regulates multiple drug metabolizing enzymes (DMEs) and transporters. Activating CAR will generally increase the transcription and subsequent translation of CYP2B6 and CYP3A4. These two DMEs represent about 50% of the drug metabolizing potential in the body. […] Recently, there have also been studies performed indicating CARs role in energy metabolism and cancer therapy. Therefore, inducing CARs activity could have a potential effect on diabetes and cancer. Identifying environmental toxins and compounds which modulate CAR, through the use of the Tox21 10K compound collection, will be an important step in determining the toxicity and potential therapeutic effects these factors will have on the human body.
Assay Protocol Summary: A double-stable (hCAR and CYP2B6-2.2kb) transfected cell line, derived from human hepatoma (HepG2) cells, was utilized for the duration of the quantitative high-throughput screens. The HepG2-CYP2B6-hCAR cells suspended in DMEM culture medium supplemented with 10% FBS, 5 ug/mL blasticidin, 0.5 mg/mL geneticin, 100 U/mL penicillin and 100 ug/mL streptomycin were dispensed at 2500 cells/4 uL/well in 1536-well white solid bottom plates using a Multidrop Combi. After the assay plates were incubated at 37 C/5% CO2 for 4 hrs, 23 nL of compounds at 15 concentrations (from 5-48 columns) or positive control (from 1 to 4 columns) were transferred to the assay plates using a Pintool station. One uL of PK11195, was added using a Flying Reagent Dispenser to generate a final concentration of 0.75 uM PK11195 inside each well. After a 24 hr incubation period at 37 C/5% CO2, four uL of ONE-Glo reagent was added into the assay plates using a Flying Reagent Dispenser. After a 30 min incubation period at room temperature, the luminescence intensity in the assay plates was measured using a ViewLux plate reader.
Potency is read from the fitted curve at half-maximal effect.

Sequence of Nuclear receptor subfamily 1 group I member 3 (Homo sapiens) (Q14994 whole entry, looked up): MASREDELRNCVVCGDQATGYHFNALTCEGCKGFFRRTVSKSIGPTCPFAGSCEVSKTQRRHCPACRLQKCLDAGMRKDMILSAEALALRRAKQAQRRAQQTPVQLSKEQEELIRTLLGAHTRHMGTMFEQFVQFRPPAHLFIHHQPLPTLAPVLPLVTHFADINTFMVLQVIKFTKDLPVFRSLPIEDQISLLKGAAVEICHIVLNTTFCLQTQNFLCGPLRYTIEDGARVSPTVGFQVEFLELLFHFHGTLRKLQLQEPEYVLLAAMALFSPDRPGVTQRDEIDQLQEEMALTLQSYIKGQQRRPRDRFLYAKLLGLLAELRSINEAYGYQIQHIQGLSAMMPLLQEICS

Q: Which Potency does the source give for `O=C1c2ccccc2CCc2ccccc21` here?
A: 31.3 µM (active) and 26.6 µM (active)

Q: With `CC(C)CC(=O)CC(C)CC(C)C` (stereo not given) as the molecule, how does the Potency read?
A: inactive

Q: `O=C(O)c1ccc(C(=O)O)c(C(=O)O)c1` was tested. Which Potency did it give?
A: inactive

Q: Which Potency does the source give for `C=Cc1ccc(C)cc1` here?
A: inactive

Q: For `CN1C(=O)CC[C@H]1c1cccnc1`, which Potency is on record?
A: inactive

Q: Which Potency does the source give for `CC(C)CCCCCCCOC(=O)CCCCC(=O)OCCCCCCCC(C)C` here?
A: inactive

Q: How did the Potency turn out when `CC(C)=CCl` was run?
A: inactive

Q: `O=C(O)CCCCCCCCC(=O)O` was tested. Which Potency did it give?
A: inactive

Q: How did the “activation” value turn out when `C=CC(=O)OCCC(=O)O` was run?
A: 15%

Q: With `CC(C)CC(C)O` (stereo not given) as the molecule, how does the Potency read?
A: inactive

Q: Which Potency does the source give for `C[Si]1(C)O[Si](C)(C)O[Si](C)(C)O[Si](C)(C)O1` here?
A: inactive

Q: `CC(C)(C#N)c1cc(Cn2cncn2)cc(C(C)(C)C#N)c1` was tested. Which Potency did it give?
A: inactive

Q: Which Potency does the source give for `O=C(O)c1ccc(S(=O)(=O)N(Cl)Cl)cc1` here?
A: inactive

Q: For `CCCCCCO`, which Potency is on record?
A: inactive

Q: Which Potency does the source give for `O=S(=O)(O)c1ccc(N=Nc2c(O)ccc3cc(S(=O)(=O)O)ccc23)cc1` here?
A: inactive

Q: Which Potency does the source give for `CCCCOC(=O)c1ccc(N)cc1` here?
A: 23.7 µM (active)

Q: `COC(=O)c1cccnc1` was tested. Which Potency did it give?
A: inactive

Q: `COc1cc(OC)c(C(=O)CCCN2CCCC2)c(OC)c1` was tested. Which Potency did it give?
A: inactive

Q: For `OCc1ccccc1`, which Potency is on record?
A: inactive

Q: `CC(C)OP(=O)(CP(=O)(OC(C)C)OC(C)C)OC(C)C` was tested. Which Potency did it give?
A: inactive

Q: Which Potency does the source give for `O=C(OCC1CCC2OC2C1)C1CCC2OC2C1` (stereo not given) here?
A: inactive

Q: Which “activation” value does the source give for `O=C1C(c2[nH]c3ccccc3c2O)=Nc2ccccc21` here?
A: 0.361%

Q: For `NCCNCCN`, which Potency is on record?
A: inactive

Q: For `O=C(O)c1ccccc1C(=O)O`, which Potency is on record?
A: inactive

Q: With `O=C(O)c1cc2ccccc2cc1O` as the molecule, how does the Potency read?
A: 43.3 µM (active)

Q: `Cc1ccc2ncccc2c1` was tested. Which Potency did it give?
A: inactive

Q: For `CC(C)OC(=O)COc1ccc(Cl)cc1Cl`, which Potency is on record?
A: inactive

Q: For `CC(=O)OCCOC(C)=O`, which Potency is on record?
A: inactive

Q: How did the Potency turn out when `COc1ccc(OC)cc1` was run?
A: inactive

Q: For `COCCOC(=O)c1ccccc1C(=O)OCCOC`, which Potency is on record?
A: inactive

Q: Which Potency does the source give for `CNC(=S)N(C)C` here?
A: inactive

Q: How did the Potency turn out when `CCOCCOCCOCCO` was run?
A: inactive

Q: How did the Potency turn out when `CCCCCCCCCCCCCCCC(=O)OC(C)C` was run?
A: inactive

Q: With `NCCN1CCNCC1` as the molecule, how does the Potency read?
A: inactive

Q: Which Potency does the source give for `C=CC(C)CCCC(C)(C)O` (stereo not given) here?
A: inactive

Q: How did the “activation” value turn out when `OCc1cccc(Oc2ccccc2)c1` was run?
A: 11.9%

Q: For `CCOCC(=O)O`, which Potency is on record?
A: inactive

Q: For `CC(=O)OCc1ccco1`, which Potency is on record?
A: inactive

Q: Which Potency does the source give for `CN/C(=C\[N+](=O)[O-])NCCSCc1csc(CN(C)C)n1` here?
A: inactive

Q: For `CC1(C)NC(=O)NC1=O`, which Potency is on record?
A: inactive
